Assay results as given in PubChem BioAssay (Tox21).
Inconclusive results are not listed. Activity calls are given as the source filed them. Unless noted, the call rests on the fitted dose curve.

Tests used:
[1] = Nuclear factor erythroid 2-related factor 2/antioxidant responsive element (Nrf2/ARE) small molecule agonists: qHTS cell viability counter screen in human keratinocytes (AID 1919968; active means well fitted curve in the direction sought with a large enough effect in the repeat runs; an effect the other way counts as inactive or inconclusive; further: nearly all actives have a fitted effect of over 55% in size; further: potency means the concentration at half of the fitted maximal effect)
How it was run: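 HaCaT ARE reporter line, 1,500 cells/well; 5 h settle, 37 C/5% CO2; cpd in DMSO pinned; 23 h exposure; CellTiter-Fluor, 1 h; fluorescence.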

[2] = Nuclear factor erythroid 2-related factor 2/antioxidant responsive element (Nrf2/ARE) small molecule agonists: luciferase reporter gene qHTS assay in human keratinocytes (AID 1919969); further: nearly all actives have a fitted effect of over 35% in size; further: potency means the concentration at half of the fitted maximal effect
[3] = target: Gonadotropin-releasing hormone receptor (Homo sapiens) (UniProt P30968); experiment: Human gonadotropin-releasing hormone receptor (GnRHR) small molecule agonists, calcium flux assay in GnRHR-HEK293 cells (AID 1920063); further: nearly all actives have a fitted effect of over 35% in size; further: potency means the concentration at half of the fitted maximal effect
Gonadotropin-releasing hormone receptor (Homo sapiens), sequence (P30968 whole entry, looked up): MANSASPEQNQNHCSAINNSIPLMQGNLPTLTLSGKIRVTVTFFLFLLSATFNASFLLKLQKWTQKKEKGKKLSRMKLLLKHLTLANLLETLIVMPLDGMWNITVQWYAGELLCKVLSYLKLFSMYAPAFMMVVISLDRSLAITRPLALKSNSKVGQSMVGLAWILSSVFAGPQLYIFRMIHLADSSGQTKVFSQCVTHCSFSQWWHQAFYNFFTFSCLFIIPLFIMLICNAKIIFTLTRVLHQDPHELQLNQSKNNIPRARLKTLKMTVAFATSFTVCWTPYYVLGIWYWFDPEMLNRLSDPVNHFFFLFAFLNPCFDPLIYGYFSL
How it was run: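 GnRHR-HEK293, 1500 cells/well, 18 h 37 C/5% CO2; Ca dye 1 h 37 C; cpd pinned (DMSO), agonist mode; kinetic FL 480/540, 3 min, 1 s reads; 15 conc, n=3.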

[4] = target: KiSS-1 receptor (Homo sapiens) (UniProt Q969F8); experiment: Human kisspeptin (KISS1R) small molecule agonists, calcium flux assay in KISS1R-HEK293 cells (AID 1920064; active means well fitted curve in the direction sought with a large enough effect in the repeat runs; an effect the other way counts as inactive or inconclusive)
KiSS-1 receptor (Homo sapiens), sequence (Q969F8 whole entry, looked up): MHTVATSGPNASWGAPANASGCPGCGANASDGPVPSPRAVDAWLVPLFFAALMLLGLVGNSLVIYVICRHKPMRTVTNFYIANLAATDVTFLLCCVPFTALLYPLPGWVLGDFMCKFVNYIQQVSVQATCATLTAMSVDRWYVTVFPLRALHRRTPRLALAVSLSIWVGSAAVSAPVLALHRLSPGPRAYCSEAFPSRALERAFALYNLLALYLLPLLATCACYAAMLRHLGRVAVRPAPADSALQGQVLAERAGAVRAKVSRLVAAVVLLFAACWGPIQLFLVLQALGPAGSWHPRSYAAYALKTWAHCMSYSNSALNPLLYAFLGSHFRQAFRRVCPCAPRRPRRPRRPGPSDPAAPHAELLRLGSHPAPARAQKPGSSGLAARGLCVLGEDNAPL
How it was run: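 Stable human KISS1R HEK293 line; 18 h plating, 37 C/5% CO2; calcium dye 1 h 37 C; compound pin transfer; kinetic fluorescence Ex/Em 480/540, 3 min.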

[5] = G protein-coupled receptor (GPCR) small molecule agonists, calcium flux assay: HEK293 wild type cell line counter screen (AID 1920065)
How it was run: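 Kinetic fluorescence at Ex/Em 480/540, recorded every second over 3 min, served as the read-out after compound addition. Each compound was tested at 15 concentrations in triplicate on cells pre-loaded with calcium dye for 1 h.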

[6] = p53 small molecule agonists, cell-based qHTS assay with human liver microsomes (AID 1963577);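 further: p53 response element beta-lactamase reporter cells with liver microsomes plus NADPH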
How it was run: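 HLM-supplemented p53RE-bla reporter assay: 16 h compound exposure at 37 C, microsomes and NADPH each 0.5 mg/mL final, read by fluorescence intensity.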

[7] = p53 small molecule agonists, cell-based qHTS assay with rat liver microsomes (AID 1963578)
How it was run: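 Quantitative HTS of the Tox21 10K library: p53RE-bla cells, rat liver microsomes plus NADPH at 0.5 mg/mL final each, 16 h at 37 C, beta-lactamase fluorescence detection.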

[8] = p53 small molecule agonists, cell-based qHTS assay with human liver microsomes: qHTS cell viability counter screen (AID 1963579); further: nearly all actives have a fitted effect of over 45% in size; further: potency means the concentration at half of the fitted maximal effect
How it was run: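 Viability of p53RE-bla cells is measured as CellTiter-Glo luminescence following a 16 h, 37 C incubation with compound, liver microsomes from human donors and NADPH.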

[9] = p53 small molecule agonists, cell-based qHTS assay with rat liver microsomes: qHTS cell viability counter screen (AID 1963580); further: nearly all actives have a fitted effect of over 45% in size; further: potency means the concentration at half of the fitted maximal effect
How it was run: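 Viability is assessed in parallel with the p53 reporter read: HCT-116 p53RE-bla cells receive compounds plus rat microsomes and NADPH (0.5 mg/mL final apiece), incubate 16 h at 37 C, and then CellTiter-Glo luminescence is recorded.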

[10] = p53 small molecule agonists, cell-based qHTS assay (AID 1963582; active means well fitted activation curve with a large enough effect in the signal ratio in the repeat runs, not every such curve was filed as active; the % refers to the signal ratio)
How it was run: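 Reporter line: p53RE-bla. Pre-incubation 5 h, 37 C, 5% CO2; compound (DMSO, pin tool) 16 h, 37 C; B/G FRET substrate 2 h RT; fluorescence intensity read.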

[11] = target: 5-hydroxytryptamine receptor 2A (Homo sapiens) (UniProt P28223); experiment: 5-hydroxytryptamine receptor 2A (HTR2A) small molecule antagonists, cell-based qHTS assay (AID 1963586); further: nearly all actives have a fitted effect of over 45% in size
5-hydroxytryptamine receptor 2A (Homo sapiens), sequence (P28223 whole entry, looked up): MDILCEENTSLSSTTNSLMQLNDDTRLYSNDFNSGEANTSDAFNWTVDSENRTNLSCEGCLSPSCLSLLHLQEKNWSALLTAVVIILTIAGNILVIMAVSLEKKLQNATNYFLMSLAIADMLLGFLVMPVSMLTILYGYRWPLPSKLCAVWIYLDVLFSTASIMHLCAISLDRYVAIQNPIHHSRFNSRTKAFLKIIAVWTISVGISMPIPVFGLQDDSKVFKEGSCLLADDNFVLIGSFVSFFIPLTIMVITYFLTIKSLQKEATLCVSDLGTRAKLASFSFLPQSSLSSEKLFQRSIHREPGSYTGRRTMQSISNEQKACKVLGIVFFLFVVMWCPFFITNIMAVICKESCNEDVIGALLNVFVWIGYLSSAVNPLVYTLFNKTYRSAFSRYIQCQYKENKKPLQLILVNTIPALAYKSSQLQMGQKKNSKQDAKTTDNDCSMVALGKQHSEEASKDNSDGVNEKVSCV
How it was run: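 Antagonist-mode intracellular calcium assay: DOI (4 nM) added after 5 min compound pre-incubation at room temperature to dye-loaded HTR2A-CHO cells. Fluorescence followed for 3 min, sampled every second.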

[12] = target: 5-hydroxytryptamine receptor 2A (Homo sapiens) (UniProt P28223); experiment: 5-hydroxytryptamine receptor 2A (HTR2A) small molecule agonists, cell-based qHTS assay (AID 1963587); further: nearly all actives have a fitted effect of over 30% in size; further: potency means the concentration at half of the fitted maximal effect
How it was run: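 CHO cells stably expressing human HTR2A, plated 18 h, loaded with calcium dye 1 h at 37 C. Agonist mode: compounds added and intracellular calcium fluorescence recorded kinetically for 2 min at 1 sec intervals.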

[13] = target: Muscarinic acetylcholine receptor M1 (Homo sapiens) (UniProt P11229); experiment: Cholinergic receptor muscarinic 1 (CHRM1) small molecule antagonists, cell-based qHTS assay (AID 1963588); further: nearly all actives have a fitted effect of over 40% in size; further: potency means the concentration at half of the fitted maximal effect
Muscarinic acetylcholine receptor M1 (Homo sapiens), sequence (P11229 whole entry, looked up): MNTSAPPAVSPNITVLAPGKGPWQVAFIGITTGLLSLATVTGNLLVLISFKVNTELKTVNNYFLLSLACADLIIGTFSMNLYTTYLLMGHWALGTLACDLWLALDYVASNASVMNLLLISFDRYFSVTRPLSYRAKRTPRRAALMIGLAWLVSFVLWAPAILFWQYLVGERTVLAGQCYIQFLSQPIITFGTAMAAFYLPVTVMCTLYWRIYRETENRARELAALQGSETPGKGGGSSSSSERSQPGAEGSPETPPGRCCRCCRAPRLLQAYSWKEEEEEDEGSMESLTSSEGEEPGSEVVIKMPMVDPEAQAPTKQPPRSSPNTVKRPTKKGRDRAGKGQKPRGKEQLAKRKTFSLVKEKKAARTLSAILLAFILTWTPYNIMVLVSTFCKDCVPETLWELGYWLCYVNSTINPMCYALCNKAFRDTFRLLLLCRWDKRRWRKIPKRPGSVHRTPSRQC
How it was run: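 CHRM1-CHO calcium-flux assay, antagonist mode. Cells were seeded 18 h, dye-loaded 1 h at 37 C and given compound for 5 min at RT, then acetylcholine was added at 50nM. FDSS fluorescence was read 3 min; 15 concentrations, three runs.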

[14] = target: Muscarinic acetylcholine receptor M1 (Homo sapiens) (UniProt P11229); experiment: Cholinergic receptor muscarinic 1 (CHRM1) small molecule agonists, cell-based qHTS assay (AID 1963589); further: nearly all actives have a fitted effect of over 35% in size; further: potency means the concentration at half of the fitted maximal effect
How it was run: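 Human M1 in stable CHO line; 18 h plating, 1 h dye load 37 C; cpd added (agonist mode); Ca2+ fluorescence kinetic read, 1 s intervals; 15 conc, 3 runs.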

[15] = cAMP Responsive Elements (CRE) small molecule agonists, cell-based qHTS assay (AID 1963590)
How it was run: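 HEK 293T CRE-bla, 2,000 cells/well, 18 h preincubation 37 C/5% CO2; cpds (DMSO) pinned, 3 h; LiveBLAzer B/G FRET substrate, 2 h RT.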

[16] = cAMP Responsive Elements (CRE) small molecule antagonists, cell-based qHTS assay (AID 1963591; active means well fitted inhibition curve with a large enough effect in the signal ratio in the repeat runs, not every such curve was filed as active; the % refers to the signal ratio)
How it was run: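 Beta-lactamase reporter read by FRET substrate (LiveBLAzer B/G) after 2 h at room temperature. CRE-bla HEK293T cells had received compound plus 0.25 uM (final) NKH477 for 3 h at 37 °C.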

[17] = target: Beta-2 adrenergic receptor (Homo sapiens) (UniProt P07550); experiment: Adrenergic beta2 receptor (ADRB2) small molecule antagonists, cell-based qHTS assay (AID 1963592); further: nearly all actives have a fitted effect of over 50% in size; further: potency means the concentration at half of the fitted maximal effect
Beta-2 adrenergic receptor (Homo sapiens), sequence (P07550 whole entry, looked up): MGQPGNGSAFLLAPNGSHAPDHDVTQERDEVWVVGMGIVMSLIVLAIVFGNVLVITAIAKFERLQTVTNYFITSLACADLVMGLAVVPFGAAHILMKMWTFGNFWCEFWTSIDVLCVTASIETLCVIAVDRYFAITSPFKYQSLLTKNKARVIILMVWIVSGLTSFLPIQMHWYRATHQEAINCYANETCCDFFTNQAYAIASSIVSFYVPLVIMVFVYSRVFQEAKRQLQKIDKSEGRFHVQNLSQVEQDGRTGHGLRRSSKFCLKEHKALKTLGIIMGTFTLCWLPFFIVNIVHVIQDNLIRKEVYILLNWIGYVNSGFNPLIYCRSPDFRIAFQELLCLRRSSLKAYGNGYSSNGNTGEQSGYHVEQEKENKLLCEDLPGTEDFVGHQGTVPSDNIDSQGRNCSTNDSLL
How it was run: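 Cells (CHO, stable ADRB2 overexpression) incubated 18-20hr at 37C; compounds added from DMSO; agonist mix (1nM isoproterenol, 100uM IBMX, 25uM Ro-20-1724) added; 0.5hr RT; d2-cAMP and anti-cAMP-cryptate added; 1hr RT; 665/615 nm read.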

[18] = target: D(2) dopamine receptor (Homo sapiens) (UniProt P14416); experiment: Dopamine D2 receptor (DRD2) small molecule agonists, cell-based qHTS assay (AID 1963594); further: nearly all actives have a fitted effect of over 35% in size
D(2) dopamine receptor (Homo sapiens), sequence (P14416 whole entry, looked up): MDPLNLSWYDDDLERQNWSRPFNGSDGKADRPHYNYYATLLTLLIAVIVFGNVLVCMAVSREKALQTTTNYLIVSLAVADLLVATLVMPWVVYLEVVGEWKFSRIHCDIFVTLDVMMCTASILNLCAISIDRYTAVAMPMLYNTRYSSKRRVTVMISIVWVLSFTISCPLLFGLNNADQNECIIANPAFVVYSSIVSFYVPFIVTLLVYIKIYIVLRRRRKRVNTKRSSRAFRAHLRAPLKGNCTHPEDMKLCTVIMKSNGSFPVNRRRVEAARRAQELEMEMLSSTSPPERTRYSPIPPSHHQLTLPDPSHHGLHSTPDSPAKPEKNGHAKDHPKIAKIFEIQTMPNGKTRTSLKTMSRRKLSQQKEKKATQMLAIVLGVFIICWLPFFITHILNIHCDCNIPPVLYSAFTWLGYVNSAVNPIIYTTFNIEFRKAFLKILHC
How it was run: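 HEK293 cells stably expressing human DRD2, pre-treated with PDE inhibitor Ro20-1724 (0.1 mM final) and compound 10 min at room temperature, then stimulated with NKH477 (200nM […]) for 30 min. cAMP read by HTRF (665/620 nm).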

[19] = p53 small molecule agonists, cell-based qHTS assay: qHTS cell viability counter screen (AID 1963581); further: nearly all actives have a fitted effect of over 45% in size; further: potency means the concentration at half of the fitted maximal effect
How it was run: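 HCT-116 p53RE-bla cells, 4,000/well, plated 5 h before compound pin transfer; 16 h at 37 C; bla substrate 2 h RT; then CellTiter-Glo, 30 min RT, luminescence.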

[20] = target: D(2) dopamine receptor (Homo sapiens) (UniProt P14416); experiment: Dopamine D2 receptor (DRD2) small molecule antagonists, cell-based qHTS assay (AID 1963595; active means well fitted inhibition curve with a large enough effect in the signal ratio in the repeat runs, with a control signal flat; the % refers to the signal ratio; further: potency means the concentration at half of the fitted maximal effect)
How it was run: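 Readout: HTRF cAMP, cAMP-d2 competing with cellular cAMP for anti-cAMP cryptate, read after 1 h. Cells: DRD2-HEK293. Conditions: 0.1 mM Ro20-1724, 12 nM quinpirole, 200 nM NKH477, 30 min RT.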

Measured: Potency

CCCCC(=O)Cl
not listed: [19] | [20]
inactive: all other assays above

CCOC(=O)C(Cl)Cc1cc(-n2nc(C)n(C(F)F)c2=O)c(F)cc1Cl (centres undefined)
not listed: [10] | [15] | [16] | [18] | [20]
inactive: all other assays above

COC(=O)C(C)N(C(=O)Cc1ccccc1)c1c(C)cccc1C (centres undefined)
not listed: [10] | [15] | [16]
inactive: all other assays above

CCc1ccc(C(=O)NN(C(=O)c2cc(C)cc(C)c2)C(C)(C)C)cc1
active: [13] 2.98 µM
not listed: [10] | [15] | [16] | [18]
inactive: all other assays above

CCOC(=O)COc1cc(-c2nn(C)c(OC(F)F)c2Cl)c(F)cc1Cl
not listed: [10] | [13] | [15] | [16] | [18]
inactive: all other assays above

C[C@]12Cc3nonc3C[C@@H]1CC[C@@H]1[C@@H]2CC[C@@]2(C)[C@H]1CC[C@]2(C)O
not listed: [12] | [15] | [16] | [17] | [19]
inactive: all other assays above

CN1C[C@@H](NS(=O)(=O)N(C)C)C[C@@H]2c3cccc4c3c(cn4C)C[C@H]21
active: [20] 1.19 µM
not listed: [11] | [16] | [18] | [19]
inactive: all other assays above

CN(CCCC(O)c1cccnc1)N=O (centres undefined)
not listed: [18] | [19]
inactive: all other assays above

C1CCNCC1
not listed: [11] | [19]
inactive: all other assays above

CC[C@H](C)[C@H]1O[C@]2(C=C[C@@H]1C)C[C@@H]1C[C@@H](C/C=C(\C)[C@@H](O[C@H]3C[C@H](OC)[C@@H](O[C@H]4C[C@H](OC)[C@@H](NC)[C@H](C)O4)[C@H](C)O3)[C@@H](C)/C=C/C=C3\CO[C@@H]4[C@H](O)C(C)=C[C@@H](C(=O)O1)[C@]34O)O2
inactive: [2] | [4] | [5] | [6] | [7] | [11] | [18]
active: [1] 9.69 µM | [3] 11 µM | [8] 28.9 µM | [9] 14.5 µM | [19] 10.2 µM | [12] 38.9 µM | [14] 38.9 µM | [17] 43.3 µM | [20] 13.7 µM

COc1ccc(C(=O)N2CCCC2=O)cc1
not listed: [10] | [11] | [12] | [13] | [14]
inactive: all other assays above

CCCCCCCCCCCCCCCCCCn1cc[n+](C)c1
active: [1] 19.2 µM
not listed: [10] | [11] | [13] | [15] | [16]
inactive: all other assays above

C[N+](C)(C)CCCl
not listed: [14] | [16] | [19]
inactive: all other assays above

Nc1n[nH]c(N)n1
active: [2] 27.8 µM
not listed: [15] | [16] | [19]
inactive: all other assays above

COc1ccc(C(c2ccc(OC)cc2)C(Cl)(Cl)Cl)cc1
active: [1] 19.2 µM | [2] 27.1 µM
not listed: [10] | [13] | [15] | [16] | [18] | [20]
inactive: all other assays above

C#CC(O)(C=CCl)CC (centres undefined)
not listed: [11] | [18] | [19]
inactive: all other assays above

C[C@]12C=CC(=O)C=C1CC[C@@H]1[C@@H]2CC[C@@]2(C)[C@H]1CC[C@]2(C)O
not listed: [11] | [15] | [16] | [19] | [20]
inactive: all other assays above
